Laboratory results published in PubChem BioAssay AID1159580 (chemical genetic matrix, 2015).
The campaign covered roughly 5,500 compounds. About 2,000 (36%) were called active. About 18% were inconclusive and are not listed. Cut-off read from the data, not from the text of the source: active = normalized growth mostly below about 0.91 (no sharp cut-off); inconclusive = no clear call, values can overlap the other calls; inactive = mostly above about 0.92. The list shows a part of the results.

Test: chemical genetic growth profiling, strain panel (AID 1159580);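 note: tested at 20 µM; growth read once vehicle control cultures reached saturation at 30 °C; 1 = growth at the plate median or of vehicle wells; lower values mean less growth of the strain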
Details: S. cerevisiae deletion strains, growth OD

Measured: normalized growth

C=C1C2CC[C@@]3(C)[C@H](c4ccoc4)OC(=O)C[C@]13O[C@H]1CC(=O)C(C)(C)C(CC(=O)OC)[C@@]21C (some centres not stated)
inactive: locus YAL021C, strain ccr4, hits give low values 1.01 | locus YAL026C, strain drs2, hits give low values 0.981 | locus YAL030W, strain snc1, hits give low values 0.983 | locus YBL061C, strain skt5, hits give low values 0.981 | locus YBR009C, strain hhf1, hits give low values 0.995 | locus YBR021W, strain FUR4, hits give low values 1 | locus YBR023C, strain chs3, hits give low values 0.977 | locus YBR171W, strain sec66, hits give low values 0.953 | locus YBR229C, strain ROT2, hits give low values 0.989 | locus YBR231C, strain swc5, hits give low values 0.983 | locus YBR279W, strain paf1, hits give low values 0.979 | locus YCL011C, strain gbp2, hits give low values 0.962 | locus YCL016C, strain dcc1, hits give low values 1.01 | locus YCL029C, strain bik1, hits give low values 0.992 | locus YCL061C, strain MRC1, hits give low values 0.987 | locus YCL069W, strain vba3, hits give low values 0.964 | locus YCR088W, strain abp1, hits give low values 0.964 | locus YDL005C, strain med2, hits give low values 0.969 | locus YDL035C, strain GPR1, hits give low values 0.984 | locus YDL040C, strain nat1, hits give low values 0.966 | locus YDL074C, strain BRE1, hits give low values 1.01 | locus YDL101C, strain DUN1, hits give low values 1 | locus YDL185W, strain tfp1, hits give low values 1.01 | locus YDL192W, strain arf1, hits give low values 0.988 | locus YDR001C, strain nth1, hits give low values 0.976 | locus YDR069C, strain doa4, hits give low values 0.975 | locus YDR101C, strain arx1, hits give low values 0.986 | locus YDR137W, strain rgp1, hits give low values 0.922 | locus YDR159W, strain sac3, hits give low values 0.948 | locus YDR162C, strain NBP2, hits give low values 0.962 | locus YDR195W, strain ref2 0.978 | locus YDR297W, strain sur2, hits give low values 0.983 | locus YDR318W, strain mcm21, hits give low values 0.998 | locus YDR334W, strain swr1, hits give low values 0.966 | locus YDR335W, strain msn5, hits give low values 0.972 | locus YDR388W, hits give low values 1.02 | locus YDR392W, strain spt3, hits give low values 0.958 | locus YDR502C, strain sam2, hits give low values 1.01 | locus YEL003W, strain gim4, hits give low values 0.979 | locus YEL037C, strain rad23, hits give low values 0.97 | locus YEL061C, strain CIN8 (second series), hits give low values 0.966 | locus YER015W, strain faa2, hits give low values 0.987 | locus YER016W, strain bim1, hits give low values 0.975 | locus YER110C, hits give low values 1.01 | locus YER111C, strain swi4, hits give low values 0.978 | locus YER155C, strain BEM2 (second series), hits give low values 0.991 | locus YER155C, strain BEM2, hits give low values 1.01 | locus YER167W, strain BCK2, hits give low values 0.984 | locus YFR010W, strain ubp6, hits give low values 0.963 | locus YGL078C, strain dbp3, hits give low values 1.02 | locus YGL086W, strain mad1, hits give low values 1 | locus YGL167C, strain pmr1, hits give low values 0.97 | locus YGL173C, strain kem1, hits give low values 0.969 | locus YGL227W, strain vid30, hits give low values 0.973 | locus YGL240W, strain doc1, hits give low values 0.974 | locus YGL248W, strain PDE1, hits give low values 0.998 | locus YGL253W, strain hxk2, hits give low values 0.952 | locus YGR135W, strain pre9, hits give low values 1.03 | locus YGR252W, strain gcn5, hits give low values 1.01 | locus YHR013C, strain ard1, hits give low values 0.974 | locus YHR027C, strain rpn1, hits give low values 0.985 | locus YHR030C, strain SLT2, hits give low values 0.996 | locus YHR079C, strain IRE1 (second series), hits give low values 0.998 | locus YHR094C, strain hxt1, hits give low values 1.01 | locus YHR129C, strain ARP1, hits give low values 1.01 | locus YHR142W, strain chs7, hits give low values 0.969 | locus YHR200W, strain rpn10, hits give low values 1.01 | locus YIL066C, strain RNR3, hits give low values 0.989 | locus YIL073C, strain SPO22, hits give low values 1.04 | locus YIL125W, strain kgd1, hits give low values 1 | locus YIR030C, strain dcg1, hits give low values 1 | locus YJL092W, strain hpr5, hits give low values 0.967 | locus YJL095W, strain BCK1 (second series), hits give low values 0.991 | locus YJL095W, strain BCK1, hits give low values 1.03 | locus YJL115W, strain asf1, hits give low values 0.973 | locus YJL129C, strain trk1, hits give low values 0.961 | locus YJL134W, strain LCB3, hits give low values 1.01 | locus YJL154C, strain vps35, hits give low values 0.973 | locus YJL164C, strain tpk1, hits give low values 1 | locus YJL166W, strain qcr8, hits give low values 0.977 | locus YJL168C, strain set2, hits give low values 0.998 | locus YJL187C, strain SWE1 (second series), hits give low values 1.01 | locus YJL187C, strain SWE1, hits give low values 0.974 | locus YKL009W, strain mrt4, hits give low values 0.968 | locus YKL068W, hits give low values 1 | locus YKL085W, strain MDH1 (second series), hits give low values 0.989 | locus YKL085W, strain MDH1, hits give low values 0.989 | locus YKL160W, strain elf1, hits give low values 1.01 | locus YKR001C, strain vps1, hits give low values 1 | locus YKR026C, strain gcn3, hits give low values 0.979 | locus YKR091W, strain srl3, hits give low values 0.986 | locus YLL001W, strain dnm1, hits give low values 1.01 | locus YLL026W, hits give low values 0.981 | locus YLL041C, strain sdh2, hits give low values 0.974 | locus YLR027C, strain aat2, hits give low values 0.996 | locus YLR039C, strain RIC1, hits give low values 0.794 | locus YLR058C, strain SHM2, hits give low values 1 | locus YLR102C, strain apc9, hits give low values 1 | locus YLR221C, strain rsa3, hits give low values 0.957 | locus YLR258W, strain gsy2, hits give low values 0.975 | locus YLR262C, strain YPT6 (second series), hits give low values 0.923 | locus YLR262C, strain YPT6, hits give low values 0.701 | locus YLR268W, strain sec22, hits give low values 0.984 | locus YLR320W, strain mms22, hits give low values 0.964 | locus YLR342W, strain FKS1 (second series), hits give low values 1 | locus YLR342W, strain FKS1, hits give low values 0.993 | locus YLR357W, strain rsc2, hits give low values 0.991 | locus YLR370C, strain arc18, hits give low values 0.955 | locus YLR371W, strain rom2, hits give low values 1.01 | locus YLR384C, strain iki3, hits give low values 0.964 | locus YLR418C, strain cdc73, hits give low values 1.01 | locus YML016C, strain PPZ1, hits give low values 0.995 | locus YML032C, strain rad52, hits give low values 1.02 | locus YML120C, strain ndi1, hits give low values 0.973 | locus YML124C, strain tub3, hits give low values 1.01 | locus YMR058W, strain fet3, hits give low values 0.983 | locus YMR078C, strain ctf18, hits give low values 1.01 | locus YMR125W, strain sto1, hits give low values 0.98 | locus YMR129W, hits give low values 0.985 | locus YMR205C, strain PFK2, hits give low values 1.03 | locus YMR223W, strain ubp8, hits give low values 1 | locus YMR231W, strain pep5, hits give low values 0.943 | locus YMR307W, strain GAS1, hits give low values 0.998 | locus YNL067W, strain RPL9B, hits give low values 1.02 | locus YNL071W, strain lat1, hits give low values 0.982 | locus YNL128W, strain TEP1, hits give low values 0.996 | locus YNL209W, strain ssb2, hits give low values 0.978 | locus YNL233W, strain BNI4, hits give low values 0.969 | locus YNL248C, strain rpa49, hits give low values 0.986 | locus YNL250W, strain rad50, hits give low values 1.02 | locus YNL271C, strain bni1, hits give low values 1 | locus YNL298W, strain CLA4, hits give low values 1.01 | locus YNL307C, strain MCK1, hits give low values 1.01 | locus YNL322C, strain KRE1 (second series), hits give low values 0.967 | locus YNR049C, strain mso1, hits give low values 0.982 | locus YNR052C, strain pop2, hits give low values 1.01 | locus YOL012C, strain htz1 0.839 | locus YOL147C, strain pex11, hits give low values 1.01 | locus YOR001W, strain rrp6, hits give low values 0.944 | locus YOR061W, strain CKA2, hits give low values 0.993 | locus YOR069W, strain VPS5, hits give low values 1 | locus YOR070C, strain gyp1, hits give low values 1.01 | locus YOR080W, strain dia2, hits give low values 0.957 | locus YOR083W, strain WHI5, hits give low values 1.01 | locus YOR106W, strain vam3, hits give low values 0.982 | locus YOR136W, strain idh2, hits give low values 1 | locus YOR144C, strain elg1, hits give low values 1.01 | locus YOR184W, strain ser1, hits give low values 0.985 | locus YOR265W, strain rbl2, hits give low values 1 | locus YOR270C, strain vph1, hits give low values 0.957 | locus YOR290C, strain snf2, hits give low values 0.97 | locus YOR316C, strain cot1, hits give low values 1 | locus YPL051W, strain arl3, hits give low values 0.995 | locus YPL078C, strain atp4, hits give low values 1.01 | locus YPL106C, strain sse1, hits give low values 0.978 | locus YPL240C, strain hsp82, hits give low values 0.965 | locus YPL241C, strain CIN2, hits give low values 0.998 | locus YPR119W, strain clb2, hits give low values 1.01 | locus YPR141C, strain kar3, hits give low values 0.997 | locus YPR163C, strain tif3, hits give low values 1.01 | locus YPR167C, strain met16, hits give low values 1 | strain wtn01, hits give low values 0.987
